This is a sample that favours compounds with a hit; in the whole collection about 18% have one here.
LDHA block = LDHA (human) enzyme inhibition; purified LDHA, NADH/diaphorase-resazurin fluorescence; hits give low values; activity change, % (values are at about 110 or 230 µM); P00338; 480,000 compounds, 0.15% hits; in the data active = activity change below about -30%; inconclusive = mostly about -25% to -30%;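 note: plate controls were DMSO wells for no effect and wells without enzyme for full effect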
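Remaining NADH was detected by diaphorase (0.133 mg/mL) converting 37 µM resazurin to fluorescent resorufin, read at 0 and 20 minutes. The preceding 5-minute room-temperature reaction used 2 nM LDHA, 0.2 mM sodium pyruvate and 0.06 mM NADH at pH 7.4.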
RORgamma inh = inhibitors of mouse ROR gamma transcriptional activity; P51450; Drosophila S2 Gal4-RORgamma UAS-luciferase reporter, 20 h; Potency, µM (top dose mostly 53.6 µM), for the others: at the top dose activity change, negative = inhibition, usual class: inhibitors; 310,000 compounds, 5.4% hits; AID 2551; note: potency is the fitted concentration of half-maximal effect; nearly all actives have a fitted effect of over 60% in size
Target sequence (P51450 whole entry, looked up, the tested form may be a part): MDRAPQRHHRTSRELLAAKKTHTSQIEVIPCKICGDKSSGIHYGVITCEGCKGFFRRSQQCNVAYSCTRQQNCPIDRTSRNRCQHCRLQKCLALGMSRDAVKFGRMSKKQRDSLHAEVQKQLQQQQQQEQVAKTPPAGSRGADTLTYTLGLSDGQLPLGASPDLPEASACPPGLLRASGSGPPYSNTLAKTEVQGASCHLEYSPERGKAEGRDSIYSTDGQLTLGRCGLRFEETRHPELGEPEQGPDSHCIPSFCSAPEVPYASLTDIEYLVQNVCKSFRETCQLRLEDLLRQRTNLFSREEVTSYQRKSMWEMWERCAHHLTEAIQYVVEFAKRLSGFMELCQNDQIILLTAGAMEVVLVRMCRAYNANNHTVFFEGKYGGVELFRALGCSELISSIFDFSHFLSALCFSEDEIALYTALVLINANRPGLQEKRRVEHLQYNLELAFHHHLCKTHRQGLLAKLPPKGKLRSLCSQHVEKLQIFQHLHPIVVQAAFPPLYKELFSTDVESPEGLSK
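Drosophila Schneider cells stably carrying a metallothionein-driven Gal4 DBD–ROR gamma fusion and a UAS-Photinus luciferase reporter were exposed to compound for 1 hr, then induced with copper sulfate (700 uM final) for 20 hr at ambient temperature before luminescence reading.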
DT40 TDP1 CPT = growth inhibition of DT40 Tdp1-/-;hTDP1 cells with camptothecin (screen for TDP1 inhibitors); chicken DT40 Tdp1-/-;hTDP1 cells + 20 nM CPT, ATP luminescence, 48 h; Potency, µM (series often up to 46.2 µM), for the others: top-dose activity change, negative = growth inhibition, most hits filed as inhibitors; 420,000 compounds, 12% hits; note: potency is the fitted concentration of half-maximal effect; nearly all actives have a fitted effect of over 55% in size
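Cell growth measured by CellTiter-Glo luminescence after a minimum 48 h, 37 C compound exposure with 20 nM CPT in Tdp1-knockout DT40 cells stably expressing hTDP1, seeded 400/well; qHTS titration format.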
IL-1B inflam inh = blocks inflammasome-driven IL-1 beta release. 360,000 compounds, 4.7% hits. THP-1 LPS/ATP IL-1B secretion, AlphaLISA, 16 h; hits give low values. activity change, % at 57.5 µM. AID 743279; in the data active = activity change below about -50%; inconclusive = mostly about -30% to -49%
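THP-1 cells pretreated 1 hr with compounds (up to 57.5 uM final), then stimulated with LPS (250 ng/mL final) plus ATP (1.25 mM final); secreted IL-1B measured by AlphaLISA after 16 hr, decreased signal indicating inhibition.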
Gal4-VP16 FLuc = inhibits Gal4-VP16 luciferase reporter, ROR gamma counter-screen; 310,000 compounds, 3.5% hits; Potency, µM (top dose mostly 53.6 µM), for the others: top-dose activity, negative = inhibition, usual class: inhibitors; Drosophila S2 Gal4-VP16 UAS-luciferase, luminescence, 20 h;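 note: Gal4-VP16 expression switched on by copper sulfate through the metallothionein promoter; potency is the fitted concentration of half-maximal effect; nearly all actives have a fitted effect of over 50% in size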
TDP1 cell noCPT = qHTS for Inhibitors of human tyrosyl-DNA phosphodiesterase 1 (TDP1): qHTS in cells in absence of CPT | DT40 Tdp1-/- hTDP1 cells, no CPT, ATP luminescence, 48 h | Potency, µM (series often up to 46.2 µM), for inactives: at the top dose activity change, negative = growth inhibition, hits mostly inhibitors | 420,000 compounds, 15% hits; note: potency is the fitted concentration of half-maximal effect; nearly all actives have a fitted effect of over 55% in size
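Camptothecin absent (DMSO only). Human TDP1-complemented DT40 knockout cells, 400 cells/well, 37 °C for minimum 48 hr; ATP measured via CellTiter-Glo, 30 min dark incubation, luminescence.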
An asterisk follows results filed as active; u = inconclusive; x = no result given; [ ] = dose if it differs, or a comment. Unless noted, calls come from the whole dose curve; as a rule, active = well fitted curve in the direction sought with a large enough effect; inconclusive = small, poorly fitted or top-dose-only effect, or another doubt; inactive = no such curve, though single readings can be large; an effect the other way counts as inactive or inconclusive. Unless noted, % is set by controls: 0 for no effect and ±100 for the full control effect.

SMILES	LDHA block	RORgamma inh	DT40 TDP1 CPT	IL-1B inflam inh	Gal4-VP16 FLuc	TDP1 cell noCPT
CC1CN(C(=O)c2cc(S(=O)(=O)N3CCCCC3)ccc2Cl)CC(C)O1 (stereo not drawn)	-3	x	16µM*	33	x	12µM*
Cc1ccnc(NC(=O)C2CCC(CNc3c(N4CCCC4)c(=O)c3=O)CC2)c1 (stereo not drawn)	-2	5%	-1%	-67*	-12%	u
Cc1ccc2oc(=O)c(S(=O)(=O)N3CCCC(C)C3)cc2c1 (stereo not drawn)	-1	x	x	x	x	x
CCCCCn1nc(C(=O)OCc2ccc(C(=O)OC)cc2)c2ccccc2c1=O	3	x	x	x	x	x
CC(C)n1ncc2c(C(=O)Nc3cccc(S(=O)(=O)N(C)C)c3)cc(C3CC3)nc21	-1	x	18µM*	x	x	9.2µM*
CCOc1cccc(C(=O)N(Cc2ccc(N(C)C)cc2)CC2CCCO2)c1 (stereo not drawn)	8	x	15µM*	x	x	16µM*
CCCNc1nc2ccccc2nc1C(=O)Nc1ccc(C)cc1	0	x	x	x	x	x
O=S(=O)(Nc1cccc(C(F)(F)F)c1)c1cnc[nH]1	-6	-15%	0%	20	-8%	-20%
Cc1cc2c(NC(=O)Nc3ccc(C(F)(F)F)cc3)cccc2nn1	28	8%	u	-55*	5%	u
Cc1ccc(-n2c(C)nc3c(cnn3-c3ccc(F)cc3)c2=O)cc1	-1	-23%	18µM*	26	8.9µM*	15µM*
Cc1cccc(C(=O)O[C@H]2[C@H](Cc3ccccc3)NS(=O)(=O)[C@H]3CC4C=C[C@]23O4)c1	0	x	u	-24	x	u
Cc1sc(NC(=O)/C=C/C(=O)O)c(C(N)=O)c1-c1ccc(C(C)(C)C)cc1	-8	u	23µM*	-91*	-10%	u
CCN(CC)C(=O)c1sc2c(c1C)c(=O)n(-c1ccc(C)c(C)c1)c(=O)n2CC(=O)Nc1ccc(F)cc1	2	x	-27%	x	x	u
Cc1ccc(-n2ncc(C(=O)NCCCN3CCc4ccccc4C3)c2C2CCN(C(=O)OC(C)(C)C)CC2)c(C)c1	5	x	21µM*	x	x	21µM*
Cc1cccc(Cn2nnc(C(=O)Nc3cc(C)ccc3C)c2N)c1	-2	x	29µM*	x	x	18µM*
COc1ccc(/C=N/NC(=O)c2nc(Cl)c(Cl)c(N)c2Cl)cc1COc1ccccc1F	0	9%	23µM*	41	-15%	u
Cc1cc2c(c(/C=C/C(=O)c3ccccc3)c1)OC1(C=C2)Oc2ccccc2C(=O)N1C (stereo not drawn)	-2	-2%	u	-104*	-11%	26µM*
O=C(Nc1ccc(F)c(Cl)c1)N1CC=C(c2c[nH]c3ccccc23)CC1	-6	x	23µM*	x	x	16µM*
C[C@@H]1COC(=O)[C@H](NC(=O)OCC2c3ccccc3-c3ccccc32)C/C=C\C[C@@H](CC(=O)N[C@H](CO)Cc2ccccc2)C(=O)N1	4	x	18µM*	-1	x	21µM*
COc1ccc(NC(=O)c2cc(=O)c3cc(C)cc(C)c3o2)cc1	-2	x	u	x	x	u
COc1ccccc1OCCOc1ccc(C(=O)c2ccccc2)cc1	-6	u	18µM*	-12	-2%	u
O=C(CCc1ncc(-c2ccccc2)o1)Nc1ccccc1O	2	x	x	x	x	x
Cc1ccc(-c2nc(CSc3nc4ncccc4[nH]3)c(C)o2)c(C)c1	-1	x	x	x	x	x
Cc1ccccc1CSc1nc2cc(C(=O)NC3CCCC3)ccc2c(=O)n1Cc1ccccc1	0	x	-1%	x	x	-13%
CN(C)c1ccc(S(=O)(=O)N2CCCCC2)cc1NCC(=O)Nc1ccc(N2CCCC2)cc1	10	x	x	x	x	x
SMILES	LDHA block	RORgamma inh	DT40 TDP1 CPT	IL-1B inflam inh	Gal4-VP16 FLuc	TDP1 cell noCPT
Cc1cccc(Nc2nc(NC3CCCC3)nc3c2cnn3-c2ccccc2)c1	14	x	x	x	x	x
COc1ccc(C(=O)ON=C2CCCCC2)cc1Br	1	x	x	x	x	x
CCN1CCN(C(c2ccccc2)c2sc3nc(C)nn3c2O)CC1 (stereo not drawn)	-5	-16%	11%	10	8%	9%
O=C(Cn1ncc2ccccc2c1=O)NC1CCCC1	11	x	x	x	x	x
Cc1cccc(C(=O)N[C@H](C(=O)Nc2nccs2)C(C)C)c1	-7	-44%	-15%	12	-21%	-26%
Cc1ccc(F)c(S(=O)(=O)N2CCCC2c2nc3ccccc3[nH]2)c1 (stereo not drawn)	9	x	x	x	x	x
COC(=O)C(C)N1C(=O)S/C(=C/c2cc(C)n(C(C)C)c2C)C1=O (stereo not drawn)	9	-20%	16µM*	-12	u	u
CC(C)(C)[C@H]1COC(=O)[C@@H](NC(=O)OCC2c3ccccc3-c3ccccc32)C/C=C\C[C@@H](CC(=O)N[C@@H](CO)Cc2ccccc2)C(=O)N1	1	x	9.2µM*	-7	x	6.5µM*
NS(=O)(=O)c1ccc(-c2ccc(C=C3C(=O)c4ccccc4C3=O)o2)cc1	7	2%	1%	20	-12%	4%
CCn1cc(/C=N\NC(=O)c2ccc3c(c2)c(C)c(C)n3Cc2ccccc2)c(C)n1	-1	u	13µM*	-13	u	16µM*
CCCCn1nnnc1CN1CCCC1c1ccc2c(c1)OCCO2 (stereo not drawn)	0	x	x	x	x	x
O=Cc1ccc2noc(-c3ccc(Cl)cc3)c2c1	-8	4%	u	-15	-3%	16µM*
CN(C)CCCNc1nc(-c2ccco2)c2c(c1C#N)CCCC2	13	x	x	x	x	x
COc1cccc(-n2c(-c3ccco3)nc3c(cnn3-c3ccc(C)c(C)c3)c2=O)c1	4	x	x	x	x	x
CC(=O)NC(Cc1ccc([N+](=O)[O-])cc1)C(=O)NCC(N)C(=O)c1ccccc1 (stereo not drawn)	0	x	22µM*	x	x	5.6µM*
O=C(Nc1ccc(F)c(Cl)c1)C1CCN(c2ncnc3c2nc2n3CCCCC2)CC1	-5	41%	u	-20	-14%	18µM*
COc1ccc(OC)c(Nc2nc(N)nc(-c3cc4ccccc4o3)n2)c1	-6	-6%	u	-6	u	18µM*
COc1cccc(C(=O)OCc2ccc(C#N)cc2)c1OC	3	x	x	x	x	x
O=[N+]([O-])c1cccc(CSc2ncnc3ccccc23)c1	2	14%	-16%	-61*	-24%	u
Cc1ccc2cc(CN(Cc3ccco3)C(=O)c3cccs3)c(=O)[nH]c2c1	-5	20%	2.9µM*	30	12%	3.7µM*
O=C(O)[C@H]1c2ccccc2C(=O)N(Cc2ccc(F)cc2)[C@H]1c1ccc(Cl)cc1	9	x	x	x	x	x
CCOC(=O)c1c(C)[nH]c(C(=O)NCCc2ccc(OC)c(OC)c2)c1C	-3	-3%	u	-5	-7%	15µM*
O=C(NC(=S)Nc1ncc(Br)cc1Br)c1cncc(Br)c1	-1	6.3µM*	-30%	3	u	-14%
O=S(=O)(c1ccc(Sc2nnnn2C2CC2)nc1)N1CCCCC1	6	x	x	x	x	x
CC(C)(C)C(=O)Nc1ccc(Cl)c(-c2nc3ccccc3[nH]2)c1	-3	x	u	x	x	u
CC1CCN(C(=O)c2ccc(N3C(=O)C4CCC(C)CC4C3=O)cc2)CC1 (stereo not drawn)	-6	-20%	5%	x	-6%	-20%

Bioassay records: PubChem BioAssay, National Center for Advancing Translational Sciences (NCATS)
